± gives the standard deviation. The full ranking holds about 8,200 sequences; the median of “pre-steady-state target cleavage rate” is about 0.024, and the highest 2% start at about 1.3. The sample holds the highest values, similar sequences and a random draw of the others, so the mix is not that of the screen.
Tested on: MIWI (PIWIL1) piRISC loaded with L1MC piRNA (30 nt)
Assay: pre-steady-state target cleavage rate (min^-1); MIWI and MILI are mouse PIWI proteins and EfPiwi is from a freshwater sponge; tags in brackets are library labels; higher = faster piRNA-guided slicing of the target
Settings: guide: L1MC piRNA 5'p-UAACUAAAUACUAUGCAAGCUGUAGGUCCU
Summary of the method: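 Cleave-'n-Seq: a transcribed, DNA-blocked target RNA library (0.1 nM) was mixed with 1 nM active affinity-purified piRISC carrying one synthetic guide, with or without 500 nM GTSF1 partner protein, in HEPES–potassium acetate buffer at 33 °C for 0–8 or 0–960 min. Uncleaved targets were sequenced and normalised to depth and to weakly complementary targets. Three trials were pooled, and k3 was capped at 0.0001 min^-1. The pre-steady-state cleavage rate came from a burst-and-steady-state fit.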

[1] = auxiliary factor: 500 nM mouse GTSF1
[2] = auxiliary factor: none (no GTSF1)

| Sequence | pre-steady-state target cleavage rate [1] | pre-steady-state target cleavage rate [2] |
| --- | --- | --- |
| UGGACUUACAGCUUGCAUAGUAUUUAGUUA | 1.45 ± 0.063 | 0.081 ± 0.013 |
| UCCUGCUACAGCUUGCAUAGUAUAUUGUUA | 0.377 ± 0.037 | 0.0123 ± 0.0026 |
| UGGAACCUACAGCUUGCAUAGUAUUUAGUUA | 1.41 ± 0.1 | 0.0747 ± 0.016 |
| UCCUGCUACAGCUUGCAUUGAAUUUAGUUA | 0.168 ± 0.012 | 0.00991 ± 0.0044 |
| UCCUGGAUGAGCUUGCAUUGUAUUUACUUA | 0.0649 ± 0.016 | 0.00906 ± 0.0031 |
| UCCACCUACAGCUUGCAUAGUAUUUAGUA | 0.445 ± 0.043 | 0.00981 ± 0.0037 |
| UCCUGGAAGAGCUUGCAUAGUAUUUACAAA | 0.0945 ± 0.02 |  |
| UCCAGCUACAGCUUGCAUAGUAUUUAGUUA | 0.682 ± 0.042 | 0.0438 ± 0.0056 |
| UCCUGGAUCAACUUGCAUAGUAUUUAGUUA | 1.01 ± 0.051 | 0.0248 ± 0.0054 |
| UCCUCCUACAGCUAGCAUAGUAUUUAGUUA | 0.838 ± 0.03 | 0.016 ± 0.0034 |
| AGGACCUCAGCUUGCAUAGUAUUUAGUUA | 1.34 ± 0.077 | 0.0984 ± 0.019 |
| UGGACCUACUGCUUGGAUAGUAUUUAGUUA | 1.65 ± 0.072 | 0.0542 ± 0.0088 |
| UCCUGGAUGUCGAAGGAUAGUAUUUUGUUA |  | < 0.0001 |
| UCCUGGAUGUCGAUGCAUAGUAUUUAGUUA [g2:g17:cont:t1A] | 0.0169 ± 0.005 |  |
| UCCUGGAUGAGCUUGCAAAGUAUUAAGUUA | 0.331 ± 0.035 | 0.00974 ± 0.0037 |
| UGGACCUAGAGCUUGCUUAGUAUUUAGUUA | 1.18 ± 0.095 | 0.0321 ± 0.0069 |
| AGGACGUACAGCUUGCUUAGUAUUUAGUUA | 1.31 ± 0.055 | 0.0487 ± 0.0095 |
| UCGACCUACAGCUUGCGAUAGUAUUUAGUUA | 0.0797 ± 0.02 |  |
| UCGACCUACAGCAUGCUUAGUAUUUAGUUA | 0.915 ± 0.057 | 0.0113 ± 0.0023 |
| AGGACCUACAGCUUGCAUAGUAUUAUAGUUA | 1.05 ± 0.078 | 0.0707 ± 0.015 |
| UGGACCUACAGCUUGCAUAGUAUUAUAGUUA | 1.24 ± 0.062 | 0.052 ± 0.011 |
| AGGAGCUACAGGUUGCAUAGUAUUUAGUUA | 1.17 ± 0.075 | 0.0502 ± 0.0084 |
| UCGACUACAGCUUGCAUAGUAUUUAGUUA | 1.3 ± 0.049 | 0.0713 ± 0.012 |
| UGGACCUACAGCUUGCAUAGUAUAUAGUUA | 0.892 ± 0.062 | 0.0341 ± 0.0087 |
| UCCUGGAUGAGCUUGCAAAGUAUUUUGUUA | 0.267 ± 0.029 | 0.0136 ± 0.0037 |
| UCGUCCUACAGCUUGCAUAGUAUUUAGUUA | 1.42 ± 0.041 | 0.0638 ± 0.0093 |
| UGGACCUACAGCUUGCAUAGUAUUUAGUGA | 1.12 ± 0.064 | 0.0575 ± 0.011 |
| AGGACCUACACCUUGCAUAGUAUUUAGUAA | 0.838 ± 0.068 | 0.0538 ± 0.0089 |
| UCCUCCUUCAGCUUGGAUAGUAUUUAGUUA | 1.19 ± 0.041 | 0.0358 ± 0.0057 |
| AGGACCAUACAGCUUGCAUAGUAUUUAGUUA | 1.06 ± 0.051 | 0.0829 ± 0.013 |
